We go through 124 sequences from publication PMC5836133, “The intracellular immune receptor Rx1 regulates the DNA-binding activity of a Golden2-like transcription factor”.

In all, about 16,000 sequences were measured (“e-score”: median about -0.044, highest 2% from about 0.38 on). The full list was thinned out, with the highest values kept by preference.

The target in the assay is T1, GST-NbGlk1(82-244) (Nicotiana benthamiana).
T1 chain: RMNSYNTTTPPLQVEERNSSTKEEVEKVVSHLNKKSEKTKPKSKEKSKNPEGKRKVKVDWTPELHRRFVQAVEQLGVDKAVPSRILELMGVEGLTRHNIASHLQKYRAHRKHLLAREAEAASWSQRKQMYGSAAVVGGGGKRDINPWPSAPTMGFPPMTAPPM
Briefly: protein-binding microarray; NbGlk1 is a Golden2-like transcription factor of Nicotiana benthamiana; high values mean tight binding. To be noted: protein: recombinant; tags: GST (pTH6838); dsDNA, one strand shown.
ATCTCGCC: the binding signal came out at 0.314 ± 0.0254 E-score.
Next, AAATTTCG: 0.332 ± 0.0714 E-score; ATCTAACC: 0.266 ± 0.0179 E-score.
With ATTCTGGA the figure was 0.248 ± 0.0551 E-score; with AATCATAT, 0.28 ± 0.0597 E-score.
Next, ATATGCAA: 0.29 ± 0.0125 E-score; ATCCTCGC: 0.205 ± 0.0887 E-score.
With AGATATAC, the binding signal came out at 0.241 ± 0.00443 E-score.
For AATCCCGA, the binding signal turned out to be 0.358 ± 0.0612 E-score.
In the case of ATATCCAC, the binding signal stood at 0.393 E-score.
Take AAGGATTG: the binding signal was determined as 0.247 ± 0.0253 E-score.
With AAGCGAAT, the binding signal came out at 0.291 ± 0.0479 E-score.
With AATCTCGG the figure was 0.429 ± 0.00874 E-score.
With AATCAGGA the figure was 0.394 ± 0.0134 E-score.
For ATTACTAG, the binding signal turned out to be 0.207 ± 0.0664 E-score.
As for AATCGCTG, the binding signal turned out to be 0.234 ± 0.00581 E-score.
In the case of ATCGATTA, the binding signal was determined as 0.207 ± 0.0952 E-score.
Next, CAAATCAG: 0.268 ± 0.0183 E-score; ATATGAAG: 0.207 ± 0.0492 E-score.
Next, ATTCTTGA: 0.221 ± 0.0445 E-score; ACAATCAA: 0.223 ± 0.00556 E-score.
For ATCCCCAT, the binding signal came to 0.277 ± 0.00736 E-score.
ACCTAGAT: the binding signal worked out at 0.291 ± 0.0209 E-score.
Turning to ATCTGTTC, the binding signal came to 0.214 ± 0.0509 E-score.
Consider ATCTCTTC, for which the binding signal turned out to be 0.286 ± 0.00741 E-score.
ATTCTCTA: the binding signal is 0.306 ± 0.094 E-score.
With ATTCGCAG the figure was 0.292 ± 0.0538 E-score; with AGAATCAA, 0.342 ± 0.0419 E-score.
As for AGAAAATC, the binding signal was 0.4794 ± 0.0015 E-score.
As to ATCCCAAG, the binding signal worked out at 0.206 ± 0.0761 E-score.
Take ATCTGCTG: the binding signal was found to be 0.291 ± 0.0162 E-score.
Regarding ATCGCGAT, the binding signal turned out to be 0.4239 ± 0.000981 E-score.
Next, AATATAGA: 0.271 ± 0.00595 E-score.
As for ATATAAGA, the binding signal was determined as 0.21 ± 0.0738 E-score.
Next, AATATCGA: 0.326 ± 0.0506 E-score; ATTTCCTA: 0.358 ± 0.0333 E-score.
With AGAAAAAT, the binding signal is 0.252 ± 0.0352 E-score.
Turning to ATTTTCCC, the binding signal was 0.304 ± 0.0203 E-score.
With ATAGCGAT the figure was 0.247 ± 0.0104 E-score.
With AAATCTAA, the binding signal was 0.4499 ± 0.000584 E-score.
On to AATCGCGC, for which the binding signal was 0.311 ± 0.0585 E-score.
Turning to ATGATTAC, the binding signal is 0.302 ± 0.0176 E-score.
Take AAATCCTA: the binding signal amounted to 0.417 ± 0.00908 E-score.
With AACAGGAA the figure was 0.207 ± 0.0723 E-score; with AAGATCAT, 0.214 ± 0.0212 E-score.
For ACAAATAA, the binding signal was 0.23 ± 0.0836 E-score.
In the case of CAAAATCC, the binding signal turned out to be 0.42 ± 0.00492 E-score.
For ACAATCCT, the binding signal was 0.302 ± 0.0343 E-score.
Take ACAAAATC: the binding signal was found to be 0.4578 ± 0.00327 E-score.
Consider AGAGATAT, for which the binding signal stood at 0.391 ± 0.0365 E-score.
As to ATATATCC, the binding signal was 0.262 ± 0.0686 E-score.
With CAAAATAA the figure was 0.205 ± 0.0749 E-score; with AATATTCT, 0.313 ± 0.0605 E-score; with AATGCGAT, 0.246 ± 0.145 E-score.
As to AATAGAGA, the binding signal came out at 0.257 ± 0.00976 E-score.
AATCCTAG: the binding signal turned out to be 0.388 ± 0.0422 E-score.
Consider CAGATTAC, for which the binding signal stood at 0.47655 ± 0.000118 E-score.
With AATTTGCG the figure was 0.223 ± 0.0644 E-score; with AAATTTTA, 0.24 ± 0.021 E-score; with ATTCCTAA, 0.236 ± 0.0111 E-score.
As to AGAGATTG, the binding signal stood at 0.325 ± 0.048 E-score.
As for CAGAATCG, the binding signal was determined as 0.33 ± 0.0217 E-score.
Next, CAATATCC: 0.337 ± 0.0344 E-score.
For the sequence AACTGATT, the binding signal turned out to be 0.296 ± 0.0177 E-score.
Turning to AGAATCGA, the binding signal turned out to be 0.342 ± 0.0111 E-score.
Next, ATTGCACG: 0.251 ± 0.046 E-score; ACTAAATC: 0.213 ± 0.00269 E-score; CACGTATC: 0.216 ± 0.0457 E-score.
Regarding AGCAATCC, the binding signal was 0.412 ± 0.0143 E-score.
Consider ATCTGTAA, for which the binding signal turned out to be 0.331 ± 0.0244 E-score.
Take ATCTCCCC: the binding signal was found to be 0.301 ± 0.0229 E-score.
In the case of AATTCTGC, the binding signal stood at 0.204 ± 0.0116 E-score.
As for ATTTGGTG, the binding signal stood at 0.213 ± 0.0582 E-score.
On to ATCCTAGA, for which the binding signal was 0.263 ± 0.0827 E-score.
Consider ATATTCGC, for which the binding signal worked out at 0.321 ± 0.0229 E-score.
In the case of AAATATGC, the binding signal is 0.234 ± 0.0807 E-score.
Regarding ATAGGATA, the binding signal was determined as 0.247 ± 0.133 E-score.
On to AGATATTC, for which the binding signal came out at 0.451 ± 0.0112 E-score.
As to ATCCGCGC, the binding signal amounted to 0.215 ± 0.0363 E-score.
For the sequence AAAATCGA, the binding signal was determined as 0.381 ± 0.0174 E-score.
Next, ACGATTCC: 0.4 ± 0.0168 E-score; ATCTCTAG: 0.294 ± 0.0244 E-score; ACGGATTG: 0.277 ± 0.0929 E-score.
Take ATAATCTG: the binding signal was 0.356 ± 0.0112 E-score.
With ATATCGTC the figure was 0.328 ± 0.0135 E-score.
With AAGATTCT, the binding signal came out at 0.4522 ± 0.000701 E-score.
As to ATTACGTC, the binding signal turned out to be 0.277 ± 0.0973 E-score.
Regarding ATCTCCTA, the binding signal came out at 0.337 ± 0.0176 E-score.
AAGATTGC: the binding signal came to 0.443 ± 0.0277 E-score.
Next, CAATCCGA: 0.35 ± 0.00607 E-score.
Next, ATTTAAGA: 0.236 ± 0.0208 E-score; ATATTTTA: 0.311 ± 0.0242 E-score.
On to ACAAGAAT, for which the binding signal is 0.273 ± 0.0228 E-score.
For the sequence AATCCGAC, the binding signal was found to be 0.375 ± 0.0477 E-score.
Next, AGAATCCT: 0.439 ± 0.00609 E-score.
AATCTGTG: the binding signal was determined as 0.411 ± 0.0099 E-score.
With AGATTTTC the figure was 0.4879 ± 0.00245 E-score.
Consider ATATCTAC, for which the binding signal was 0.392 ± 0.0225 E-score.
On to AATCACGC, for which the binding signal worked out at 0.256 E-score.
As to ATATGCAT, the binding signal was found to be 0.219 ± 0.0814 E-score.
With AAAAATAA, the binding signal stood at 0.229 ± 0.0366 E-score.
For AAGAATCC, the binding signal came to 0.455 ± 0.016 E-score.
ATAACGAT: the binding signal was determined as 0.216 ± 0.0183 E-score.
With AACGGATA the figure was 0.215 ± 0.0275 E-score; with CACGATTC, 0.3711 ± 0.000458 E-score; with AAAGATCT, 0.38 ± 0.023 E-score.
In the case of AACAGAAT, the binding signal is 0.301 ± 0.106 E-score.
Consider AATCCAGA, for which the binding signal came to 0.349 ± 0.0199 E-score.
AAATCTTA: the binding signal came to 0.44 ± 0.0386 E-score.
In the case of ATTCGAAT, the binding signal worked out at 0.221 ± 0.203 E-score.
With ATATCGGC the figure was 0.354 ± 0.0162 E-score.
As for ATCCTGTG, the binding signal turned out to be 0.205 ± 0.0418 E-score.
On to ATCCGCGG, for which the binding signal came out at 0.28 ± 0.0747 E-score.
For the sequence CACCGATA, the binding signal was 0.256 ± 0.0751 E-score.
Turning to AGAGAAAT, the binding signal was 0.241 ± 0.00888 E-score.
For ATCTCTCG, the binding signal stood at 0.231 ± 0.0608 E-score.
As for ATCAGAAG, the binding signal stood at 0.24 ± 0.0447 E-score.
Consider AGTAATCG, for which the binding signal is 0.296 ± 0.00931 E-score.
In the case of AATGCAAT, the binding signal worked out at 0.303 ± 0.0228 E-score.
As to CACGATTA, the binding signal came to 0.202 ± 0.0336 E-score.
Take AACGTATC: the binding signal worked out at 0.322 ± 0.0281 E-score.
Regarding ATATCAGA, the binding signal was found to be 0.343 ± 0.0575 E-score.
Consider AAATCAAA, for which the binding signal came to 0.309 ± 0.0265 E-score.
As to ATTGCATG, the binding signal came to 0.221 ± 0.0421 E-score.
